Experiment [1] in a line: qHTS assay to identify small molecule antagonists of the estrogen receptor alpha (ER-alpha) signaling pathway using the BG1 cell line in the presence of 0.1 nM 17-beta-estradiol - cell viability counter screen (AID 1259241). Note: nearly all actives have a fitted effect of over 40% in size. Note: potency is the fitted concentration of half-maximal effect. In short, it runs like this: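 Live-cell protease activity (CellTiter-Fluor fluorescence, 30 min) was read in the same wells after VM7Luc4E2 cells had been exposed to compounds with 0.1 nM 17beta-estradiol for 22 hr at 37C.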

Experiment [2] in a line: qHTS assay to identify small molecule antagonists of the androgen receptor (AR) signaling pathway using the MDA cell line in the presence of 0.5 nM R1881 - cell viability counter screen (AID 1259242). Note: nearly all actives have a fitted effect of over 45% in size. In short, it runs like this:
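Concentration-response screen of compounds for toxicity in MDA-kb2 reporter cells: 16 hr at 37C with 0.5 nM R1881, endpoint live-cell protease fluorescence measured in the reporter wells.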

Experiment [3] is described as follows: qHTS assay to identify small molecule phospholipidosis (PLD) inducers (AID 1259344; active = well fitted curve in the direction sought with a large enough effect; an effect the other way counts as inactive or inconclusive). In short, it runs like this:
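After 4 h attachment on collagen I, HepG2 cells were dosed with compound alongside LipidTOX Red, kept 24 h at 37 C, fixed, and imaged for lamellar phospholipid pits.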
(In qHTS, concentration-response curves come from the screen itself.)

A short description of experiment [4]: qHTS assay to identify small molecule HDAC inhibitors (AID 1259364). Note: potency is the fitted concentration of half-maximal effect.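 Note: wild-type HCT-116 cells with endogenous class I/II HDAC activity; nearly all actives have a fitted effect of over 45% in size.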 In outline:
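Screening used wild-type human colon HCT-116 cells incubated overnight, dosed with compounds for 2 hours, and assayed with a homogeneous luminogenic HDAC I/II reagent for 30 minutes at room temperature.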

The nature of experiment [5]: qHTS assay to identify small molecule agonists of the sonic hedgehog signaling (Shh) pathway - cell viability counter screen (AID 1259366). Note: nearly all actives have a fitted effect of over 50% in size. Note: potency is the fitted concentration of half-maximal effect. In short, it runs like this:
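CellTiter-Fluor fluorescence read-out, 1 hr at 37C, added after 23hr compound exposure. Cells: 3T3 Gli1-Luc, an NIH/3T3 clone with stably integrated Gli1-Luc reporter, plated 4hr before compound.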

Experiment [6] in a line: qHTS assay to identify small molecule antagonists of the sonic hedgehog signaling (Shh) pathway - cell viability counter screen (AID 1259367). Note: nearly all actives have a fitted effect of over 55% in size. Note: potency is the fitted concentration of half-maximal effect. In short, it runs like this:
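Conditioned medium drove Shh signaling in 3T3 Gli1-Luc cells exposed to compounds at 37C and 5% CO2. Viability was determined from CellTiter-Fluor fluorescence, with reagent incubated 1 hr after 23 hr of treatment.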

Experiment [7] can be described thus: qHTS assay to identify small molecule antagonists of the sonic hedgehog signaling (Shh) pathway (AID 1259369; calls by dose curve; note: nearly all actives have a fitted effect of over 45% in size). In short, it runs like this:
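NIH/3T3 stable Gli1-Luc clone, 2,000 cells/well, 4hr settle; cpd + conditioned medium 24hr; Luc reagent 30min RT; luminescence.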

Experiment [8] can be described thus: qHTS assay to identify small molecule agonists of the androgen receptor (AR) signaling pathway in the presence of an antagonist - cell viability counter screen (AID 1259379). Note: nearly all actives have a fitted effect of over 25% in size. Note: potency is the fitted concentration of half-maximal effect. In outline: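 MDA-kb2 viability measured by CellTiter-Fluor fluorescence in the same wells as the luciferase signal; nilutamide 3.0uM final; 15-point compound titration; 16 hr at 37C.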

Experiment [9] can be described thus: qHTS assay to identify small molecule antagonists of the estrogen receptor beta (ER-beta) signaling pathway - cell viability counter screen (AID 1259382). Note: series mostly up to about 92 µM; nearly all actives have a fitted effect of over 55% in size. In short, it runs like this: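 Readout: luminescence, CellTiter-Glo, same wells as bla assay. System: ER-beta-UAS-bla GripTite HEK293T, 2% charcoal-stripped FBS. Exposure: compounds plus 1nM 17-beta-estradiol, 16 hr, 37C.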

The target of experiment [10] is Estrogen receptor (Homo sapiens) (UniProt P03372). Nature of the experiment: qHTS assay to identify small molecule agonists of the estrogen receptor alpha (ER-alpha) signaling pathway in the presence of an antagonist (AID 1259383; calls by dose curve; note: nearly all actives have a fitted effect of over 15% in size; note: potency is the fitted concentration of half-maximal effect; for activation: top concentration of the series differs between compounds). In short, it runs like this:
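Quantitative HTS confirmation: compounds titrated at 15 concentrations onto estrogen-deprived VM7Luc4E2 cells carrying a four-ERE luciferase construct, with ICI-182,780 present at 10.0nM final. Signal is luminescence after 22hr exposure.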

Experiment [11] shares this target. Nature of the experiment: qHTS assay to identify small molecule antagonists of the estrogen receptor alpha (ER-alpha) signaling pathway using the BG1 cell line in the presence of 0.1 nM 17-beta-estradiol (AID 1259244). Note: nearly all actives have a fitted effect of over 50% in size. Note: potency is the fitted concentration of half-maximal effect. In short, it runs like this:
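Compounds were tested against 0.1 nM (final) 17beta-estradiol in VM7Luc4E2 cells, which express full-length ER-alpha and an ERE-luciferase reporter; luminescence was recorded following 22 h exposure.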

A short description of experiment [12]: qHTS assay to identify small molecule agonists of the sonic hedgehog signaling (Shh) pathway (AID 1259368; calls by dose curve;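 note: NIH/3T3-derived 3T3Gli1-Luc cells carrying a stable Gli1-driven firefly luciferase reporter; series mostly up to about 92 µM; nearly all actives have a fitted effect of over 15% in size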). In outline:
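Hedgehog pathway agonism scored by increased firefly luciferase luminescence in 3T3Gli1-Luc cells treated 24 hr at 37 C; detection used a 30 min room-temperature reagent incubation.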

In experiment [13] the target is Estrogen receptor beta (Homo sapiens) (UniProt Q92731). In words: qHTS assay to identify small molecule agonists of the estrogen receptor beta (ER-beta) signaling pathway (AID 1259377; active = well fitted activation curve with a large enough effect in the signal ratio in the repeat runs, not every such curve was filed as active; the % refers to the signal ratio). In short, it runs like this: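 Beta-lactamase reporter readout: fluorescence of LiveBLAzer B/G FRET substrate after 2 h at room temperature, following 16 h compound treatment of ER-beta-UAS-bla HEK293T cells at 37C in 2% charcoal-stripped FBS medium.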

For experiment [14] the target is unchanged. In words: qHTS assay to identify small molecule antagonists of the estrogen receptor beta (ER-beta) signaling pathway (AID 1259378; active = well fitted inhibition curve with a large enough effect in the signal ratio in the repeat runs, not every such curve was filed as active; the % refers to the signal ratio; note: potency is the fitted concentration of half-maximal effect). In short, it runs like this: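 ER-beta-UAS-bla HEK293T (GripTite) cells in 2% charcoal-stripped FBS medium were preincubated 6 hr at 37C, dosed with compound, then stimulated with 1 nM E2 (final) for 16 hr; beta-lactamase reporter read by B/G FRET fluorescence after 2 hr substrate loading.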

Experiment [15] in a line: qHTS assay to identify small molecule agonists of the estrogen receptor beta (ER-beta) signaling pathway - cell viability counter screen (AID 1259380). Note: nearly all actives have a fitted effect of over 30% in size. In outline:
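Measured: luminescence from CellTiter-Glo after 30 min at room temperature, added to wells already read for the LiveBLAzer FRET reporter (2 hr substrate); ER-beta-UAS-bla HEK293T cells had 16 hr compound treatment at 37C, 5% CO2.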

The nature of experiment [16]: qHTS assay to identify small molecule agonists or antagonists of the thyroid stimulating hormone receptor (TSHR) signaling pathway - wild type cell line counter screen (AID 1259384; calls by dose curve). In outline: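 Wild-type HEK293 cells were plated 18 h at 37 C/5% CO2, pin-dosed with compound plus Ro20-1724 medium, held 30 min at room temperature, then given cAMP-d2 and anti-cAMP-cryptate; fluorescence was read after 1 h. Fifteen concentrations, triplicate.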

Experiment [17] deals with Thyrotropin receptor (Homo sapiens) (UniProt P16473). In words: qHTS assay to identify small molecule antagonists of the thyroid stimulating hormone receptor (TSHR) signaling pathway (AID 1259385; calls by dose curve; note: nearly all actives have a fitted effect of over 20% in size). In outline: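 TSHR-HEK293 cells were plated and held 18 h at 37C/5% CO2, then given compound plus Ro20-1724 and stimulated with TSH at 1.5 ng/mL final. After 30 min at room temperature, cAMP was detected with cAMP-d2/anti-cAMP-cryptate (1 h) by fluorescence.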

Experiment [18] can be described thus: qHTS assay to identify small molecule HDAC inhibitors - cell viability counter screen (AID 1259365). Note: series mostly up to about 92 µM; nearly all actives have a fitted effect of over 50% in size. In outline: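 HCT-116 (wild type), 1,500 cells/well, overnight 37C/5% CO2; compound in DMSO 2hr; CellTiter-Glo 30min RT; luminescence read.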

Several values for one entry are separate records, joined by “and”; a condition that tells them apart may be missing. Equal values may be shown once. Records with an inconclusive call do not appear. A structure can be active in one record and inactive in another. Activity calls are given as the source filed them. Unless noted, calls come from the whole dose curve; as a rule, active = well fitted curve in the direction sought with a large enough effect in the repeat runs; inconclusive = weak or mixed curves; inactive = no such curve, though single readings can be large; an effect the other way counts as inactive or inconclusive.

Estrogen receptor beta (Homo sapiens), sequence (Q92731 whole entry, looked up): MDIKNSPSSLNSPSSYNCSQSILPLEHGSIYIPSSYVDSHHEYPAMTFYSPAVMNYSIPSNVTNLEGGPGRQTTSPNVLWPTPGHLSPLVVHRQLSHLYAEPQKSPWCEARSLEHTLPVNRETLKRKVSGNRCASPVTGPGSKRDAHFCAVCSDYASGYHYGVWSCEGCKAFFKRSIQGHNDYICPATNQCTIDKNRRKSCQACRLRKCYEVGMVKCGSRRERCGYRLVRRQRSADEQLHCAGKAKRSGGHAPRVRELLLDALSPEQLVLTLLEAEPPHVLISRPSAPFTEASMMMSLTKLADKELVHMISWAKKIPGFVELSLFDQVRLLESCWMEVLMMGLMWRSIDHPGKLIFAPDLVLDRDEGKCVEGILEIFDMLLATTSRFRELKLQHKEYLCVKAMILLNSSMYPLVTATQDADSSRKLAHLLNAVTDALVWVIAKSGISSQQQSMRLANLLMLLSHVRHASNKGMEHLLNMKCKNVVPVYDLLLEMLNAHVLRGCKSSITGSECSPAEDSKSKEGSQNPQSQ
Thyrotropin receptor (Homo sapiens), sequence (P16473 whole entry, looked up): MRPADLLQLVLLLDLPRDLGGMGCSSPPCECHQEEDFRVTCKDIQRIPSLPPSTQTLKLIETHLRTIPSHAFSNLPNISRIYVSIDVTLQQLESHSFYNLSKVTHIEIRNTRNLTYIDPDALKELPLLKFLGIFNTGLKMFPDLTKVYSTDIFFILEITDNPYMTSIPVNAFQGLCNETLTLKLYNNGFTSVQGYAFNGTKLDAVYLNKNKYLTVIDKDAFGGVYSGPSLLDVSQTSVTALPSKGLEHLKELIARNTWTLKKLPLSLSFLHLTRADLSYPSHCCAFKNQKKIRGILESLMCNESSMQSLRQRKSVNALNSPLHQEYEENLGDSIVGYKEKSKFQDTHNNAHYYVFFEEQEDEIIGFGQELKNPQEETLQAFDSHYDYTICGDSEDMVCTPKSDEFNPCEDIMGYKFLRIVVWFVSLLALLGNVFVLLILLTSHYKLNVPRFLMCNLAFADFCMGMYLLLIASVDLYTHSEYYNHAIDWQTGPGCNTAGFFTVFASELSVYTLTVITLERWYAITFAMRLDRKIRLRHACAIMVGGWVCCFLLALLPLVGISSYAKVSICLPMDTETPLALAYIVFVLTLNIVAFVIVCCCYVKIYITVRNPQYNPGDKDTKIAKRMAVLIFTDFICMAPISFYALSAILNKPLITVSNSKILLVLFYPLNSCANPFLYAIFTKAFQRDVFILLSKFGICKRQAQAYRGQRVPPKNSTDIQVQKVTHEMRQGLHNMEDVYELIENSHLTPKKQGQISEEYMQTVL
Estrogen receptor (Homo sapiens), sequence (P03372 whole entry, looked up): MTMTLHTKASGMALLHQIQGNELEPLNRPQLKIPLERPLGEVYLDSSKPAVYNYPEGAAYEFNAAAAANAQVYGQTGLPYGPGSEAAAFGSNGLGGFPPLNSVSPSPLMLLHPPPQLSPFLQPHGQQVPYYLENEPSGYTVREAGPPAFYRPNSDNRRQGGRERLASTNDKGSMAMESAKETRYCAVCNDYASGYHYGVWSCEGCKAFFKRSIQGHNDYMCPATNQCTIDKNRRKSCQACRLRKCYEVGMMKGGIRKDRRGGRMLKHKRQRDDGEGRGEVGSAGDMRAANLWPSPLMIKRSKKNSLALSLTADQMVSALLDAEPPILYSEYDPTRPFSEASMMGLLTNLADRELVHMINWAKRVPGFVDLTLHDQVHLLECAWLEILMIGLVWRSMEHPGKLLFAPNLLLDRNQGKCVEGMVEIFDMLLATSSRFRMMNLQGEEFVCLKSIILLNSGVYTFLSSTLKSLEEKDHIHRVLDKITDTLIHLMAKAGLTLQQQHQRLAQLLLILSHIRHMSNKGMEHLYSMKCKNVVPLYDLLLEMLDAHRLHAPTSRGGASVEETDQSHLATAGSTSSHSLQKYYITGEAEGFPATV

Consider `CC1=C(/C=C/C(C)=C/C=C/C(C)=C/C(=O)O)C(C)(C)CCC1`, for which the Potency result in [1], in experiment [2], in experiment [3], in [4], in [5] and in experiment [6] was “inactive” in each case. Moreover, the Potency result in experiment [7], in experiment [8], in experiment [9] and in experiment [10] was “inactive” each time.

As for `C=CC(=O)NC(C)(C)CS(=O)(=O)O`, the Potency result in experiment [1], in experiment [2], in experiment [11], in experiment [4], in experiment [6] and in [7] was “inactive” in each case. For the same compound, the Potency result in experiment [14], in experiment [8], in [15], in experiment [9], in experiment [10] and in experiment [16] was “inactive” in each case. For the same compound, the result in experiment [12], in experiment [13] and in experiment [17] was inactive.

Take `CCN(CC)CCOC(=O)c1ccc(N)cc1`: the Potency result in experiment [1], in experiment [2], in experiment [3], in [4], in experiment [6] and in experiment [8] was “inactive” each time. The Potency entry in [9] and in experiment [16] was “inactive” each time. Moreover, the outcome in experiment [18], in experiment [12] and in experiment [17] was inactive.

With `NC(=O)N/N=C/c1ccc([N+](=O)[O-])o1`, the Potency entry in experiment [2], in [3], in [4], in [14], in experiment [8] and in [9] was “inactive” each time. For the same compound, the Potency entry in [10] and in [16] was “inactive” in each case. For the same compound, the Potency result in experiment [11] is “inactive and 64.8 µM (active)”; in [5], “inactive and 54.5 µM (active)”; in experiment [6], “inactive and 30.6 µM (active)”. Moreover, the call in [12] and in experiment [13] was inactive.

As for `O=c1cc[nH]c(=O)[nH]1`, the Potency entry in experiment [1], in experiment [2], in [3], in experiment [4], in experiment [6] and in experiment [14] was “inactive” in each case. Also, the Potency result in [8], in [15], in experiment [9] and in experiment [16] was “inactive” each time. The result in experiment [12] and in experiment [13] was inactive.

With `O=C1CCCCCN1`, the Potency entry in experiment [1], in experiment [2], in experiment [4], in experiment [14], in [8] and in [15] was “inactive” each time. For the same compound, the Potency result in [9] and in experiment [16] was “inactive” each time. The outcome in experiment [18], in experiment [12], in experiment [13] and in experiment [17] was inactive. The Potency in [6] was 3.86 µM (active) and inactive.

With `Cn1cnc2c1c(=O)[nH]c(=O)n2C`, the Potency entry in experiment [1], in experiment [2], in experiment [3], in [4], in experiment [5] and in experiment [6] was “inactive” throughout. The Potency result in [7], in [8], in [15], in [9] and in experiment [16] was “inactive” throughout. The call in [12] and in experiment [17] was inactive.

Turning to `Nc1ccc(N=Nc2ccccc2)c(N)n1`, the Potency in [1] was 61.4 µM (active) and 30.6 µM (active); in experiment [4] it was 13.8 µM (active) and 17.2 µM (active) and 10.6 µM (active); in experiment [5], 27.4 µM (active) and 27.3 µM (active); in [6] it was 27.4 µM (active) and 24.3 µM (active); in experiment [14], 54.5 µM (active); in experiment [8], 48.8 µM (active) and 30.6 µM (active) and 15 µM (active). In experiment [10], the Potency is 1.93 µM (active) and 3.76 µM (active). Besides, the Potency result in experiment [11], in [3], in experiment [7], in experiment [9] and in [16] was “inactive” in each case. For the same compound, the outcome in [18], in experiment [12] and in experiment [17] was inactive.

These data come from PubChem BioAssay (Tox21).
